# Test results from the supplement of paper PMC6555819.
# Tests used:
# Assay in all cases: PBM binding z-score (relative to random genomic background probes); higher = stronger binding; sequences stand for … in GC…GCGATTGACAGCGTAGAATGAAGG
# [1] = system: PPARg:RXRa DBDmut IVT, anti-RXR (DBD mutation: RXRa K156A/R161A, NR concentration 270 nM, RXRa partner concentration 90 nM)
# Outline: (§1)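 For binding z-scores, the reference was random background probes on custom Agilent 4×180K protein-binding microarrays. These arrays were incubated 1 h with ligand-free nuclear receptor dimers in PBS pH 7.4, 2% milk, 0.02% Triton X-100, 1 mM DTT, 0.2 mg/mL BSA and 0.4 mg/ml salmon testes DNA. Fluorescence was scanned after antibody detection of each partner (one per run) and regression-normalized.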
# [2] = system: PPARg:RXRa IVT, anti-PPARg (NR concentration 270 nM, RXRa partner concentration 90 nM)
# Outline: as §1
# [3] = system: PPARg DBDmut:RXRa IVT, anti-PPARg (DBD mutation: PPARg1 K132A/R137A, NR concentration 270 nM, RXRa partner concentration 90 nM)
# Outline: as §1
# [4] = system: PPARg DBDmut IVT, anti-PPARg (DBD mutation: PPARg1 K132A/R137A, NR concentration 270 nM)
# Outline: as §1
# [5] = system: PPARg homodimer (NR concentration 180 nM)
# Outline: as §1
# [6] = system: PXR:RXRa (NR concentration 270 nM, RXRa partner concentration 90 nM)
# Outline: as §1
# [7] = system: PXR homodimer (NR concentration 270 nM)
# Outline: as §1
# [8] = system: RARa:RXR (NR concentration 270 nM, RXRa partner concentration 90 nM)
# Outline: as §1
# [9] = system: RARa homodimer (NR concentration 270 nM)
# Outline: as §1
# [10] = system: RARb:RXRa (NR concentration 270 nM, RXRa partner concentration 90 nM)
# Outline: as §1
# [11] = system: RARb homodimer (NR concentration 270 nM)
# Outline: as §1
# [12] = system: RARg:RXRa (NR concentration 270 nM, RXRa partner concentration 90 nM)
# Outline: as §1
# [13] = system: RARg homodimer (NR concentration 270 nM)
# Outline: as §1
# [14] = system: RXRa DBDmut IVT, anti-RXR (DBD mutation: RXRa K156A/R161A, NR concentration 90 nM)
# Outline: as §1
# [15] = system: RXRa homodimer (NR concentration 180 nM)
# Outline: as §1
# [16] = system: THRa:RXRa (NR concentration 90 nM, RXRa partner concentration 90 nM)
# Outline: as §1
# [17] = system: THRa homodimer (NR concentration 90 nM)
# Outline: as §1
# [18] = system: VDR homodimer (NR concentration 270 nM)
# Outline: as §1
Sequence,PBM binding z-score [1],PBM binding z-score [2],PBM binding z-score [3],PBM binding z-score [4],PBM binding z-score [5],PBM binding z-score [6],PBM binding z-score [7],PBM binding z-score [8],PBM binding z-score [9],PBM binding z-score [10],PBM binding z-score [11],PBM binding z-score [12],PBM binding z-score [13],PBM binding z-score [14],PBM binding z-score [15],PBM binding z-score [16],PBM binding z-score [17],PBM binding z-score [18]
TCTAGTTGGTCAAAGGTCACATACTCGAAATGCG,3.45,6.25,1.46,1.64,5.02,5.59,1.83,7.12,3.51,4.83,5.18,6.93,6.01,1.65,7.86,3.89,1.76,2.75
CTCGAAAGGTCGGGCTCAGGTGAGTATACCAAAC,0.601,1.13,0.0395,-0.176,1.13,1.64,-0.297,2.71,0.232,3.36,2.49,4.07,3.19,0.869,3,3.46,1.06,0.356
AGAACGAGGGCAATGAATTGATAGCACGGGTGGC,3.39,2.58,0.112,-0.0881,-0.139,0.372,0.123,0.568,0.175,2.01,0.905,1.08,1.27,1.34,0.98,0.765,-0.323,0.621
GCTTGAAGATCAAGGTTAAGAAAGACTAAGCTAA,-0.184,-0.042,0.0638,-0.723,-0.0355,0.112,-0.655,0.675,-0.598,0.778,0.0789,0.319,0.181,-0.437,0.877,1.02,-0.36,-0.116
ATATGTAGGTTATCTGGTCATTCAGTTTGCGCAT,7.43,7.03,4.79,3.41,2.41,1.26,1.14,0.738,1.75,1.42,1.34,1.39,1.15,1.08,1.46,0.737,0.562,1.07
ACTCGGAGGACAAAGGCCAGAGCTACGCCAGTGA,-0.0476,-0.304,-0.91,-1.31,-0.117,-0.788,-0.627,-0.794,-0.32,1.44,0.873,0.907,1.26,0.472,-0.212,0.389,-0.475,-0.537
AATACAGCGTCATCGTAGGCCAGAGTACGCACAG,-0.562,0.0727,0.418,-0.309,-0.333,-0.367,-0.167,-0.0509,-0.571,-0.182,-0.094,-0.121,0.174,-0.495,-0.0638,0.55,-0.659,-0.00282
TAGCCTAGGTCATGCGGGCCAGTAAAGTGTCGGC,1.41,2.75,0.246,-0.0156,0.811,1.51,-0.33,2.44,-0.385,3.78,2.88,3.9,4.1,1.04,2.94,2.98,0.78,0.405
CAAACTAGGTCACGAAAGGTCAAAGTCGAATGAC,8.54,9.04,3.28,2.22,5.79,7.14,2.95,7.8,3.54,5.84,5.65,7.91,8.57,2.39,7.98,5.23,2.6,3.77
GTACCAAGGTGAATAGGTCGTTGAGGAGTAGGCG,1.82,2.41,-0.447,-0.52,1.24,0.61,0.0954,1.74,0.334,1.99,1.97,2.83,1.46,-0.482,1.63,1.76,0.714,0.676
CCAGACAGGTGAAAGATAACTCAGTCTGGTACGC,1.22,0.571,-0.176,-0.498,0.844,-0.0544,0.127,0.381,0.87,0.534,0.244,0.614,0.6,0.193,0.775,0.125,-0.296,0.339
CGTCAAAGTTCAACTAAGGTAACCTAAAGCACGC,0.618,2.35,0.979,1.12,5.46,6.07,4.78,5.01,2.75,5.31,4.36,6.08,6.64,4.81,4.92,5.31,2.1,4.48
TCATATAGGGAAAGGTGAAAGTCGAACGATATGA,2.4,2.31,0.712,0.709,0.702,0.972,0.00313,1.74,0.496,1.78,1.48,1.49,1.17,0.835,2.02,1.01,-0.407,-0.12
CGTTACGGGTCACGAGGTTATAGCACGACGAGCG,4.5,5.57,1.39,0.539,1.92,4.65,0.178,5.93,0.803,4.56,3.99,6.32,5.62,2.01,7.51,3.95,1.09,1.96
ACTAGCAGGCCAAGGGTCATTCAAGATTAGTCCG,0.965,3.72,0.143,-0.155,1.76,3.83,0.144,4.26,0.503,3.41,3.62,4.15,3.24,0.96,4.5,3.12,0.107,2.6
TCTTGTAGATCAATAGAGGTGAAGAAAGTGCGCT,2.33,1.64,0.582,1.07,-0.35,1.52,-0.318,1.28,0.328,0.777,0.962,0.365,0.434,0.561,0.577,2.59,-0.132,-0.534
ATCGAAAGGTCGAAGGTGAGTATCCCCACCCGAA,0.0448,2.14,0.338,0.675,1.12,2.87,-0.31,3.89,0.365,3.68,2.43,3.95,3.71,0.658,4.73,2.36,0.377,0.132
GTACCAAGGCGAATAGGTCGTTGATGAGTAGGCG,-0.264,-0.208,-0.611,-1.17,-0.305,-0.106,-0.0295,0.507,-0.623,0.291,0.278,0.265,0.191,-0.465,0.543,0.0285,-0.524,-0.0798
TCGAGTAGGTTAGTCGGGGCATTAAGCCAACATA,2.22,1.85,-0.456,0.127,0.173,0.149,-0.182,0.471,-0.436,0.306,0.232,0.0892,-0.106,0.352,-0.0422,1.02,-0.508,0.177
ACTAGCAGGCTAAGTTTGGGTCACTCAAACAAAG,0.316,0.557,-0.411,-0.519,-0.136,0.49,-0.438,1.31,-0.552,1.17,1.72,0.94,0.818,-0.349,0.549,2.37,0.936,-0.0144
AGGCAAAGTTCAGGACGAGGTAACGTAAAGCACG,-0.11,1.19,0.287,-0.24,2.28,2.89,1.59,2.82,1.16,4.26,3.36,4.68,5.16,2.98,3.23,3.87,1.95,2.35
TTTCAAAGTTCAAAGGTAACGTAAGTATCCACAC,0.271,2.61,1.49,1.37,3.4,5.62,4.59,6.38,1.45,4.99,3.87,6.29,5.88,4.68,7.2,3.58,0.252,4.68
TCTTGGAGATCAGCAGGTTAAGAAAGCTGGCCAA,1.35,-0.4,-0.469,-0.467,-0.281,0.203,-0.366,0.266,0.00806,0.0526,-0.0506,-0.0345,-0.56,0.285,0.182,0.0283,-0.695,-0.225
TCTGTTAGGTCAGTTGGTCAGCTAACGAGCTGCC,2.15,3.2,2.86,2.08,1.91,0.988,0.313,1.29,0.814,3.71,3.01,3.01,4.2,1.33,1.19,2.68,1.69,0.469
TCTAGTTGGTCAGGGAGGTCACACACGACGGGTA,2.21,3.14,0.418,0.586,2.66,4.14,1.55,4.2,1.51,3.63,4.42,4.31,3.88,1.08,4.14,3.63,2.88,3.18
CGAACTATGTCATTGACAGGACAGTGAATAGTAA,3.29,2.17,0.536,1.15,0.302,0.0899,0.452,0.317,0.439,0.614,0.32,0.772,0.637,0.491,0.127,0.297,-0.398,0.0338
ACTAGCAGGCCAAGTTCGGGTCACTCAAACAAAG,0.756,1.07,-0.452,-1,1.34,2.55,0.53,3.19,-0.287,2.33,2.96,3.14,2.14,0.623,1.81,3.55,2.61,2.1
CAAACTAGGTCAAAGAGGTCAAAGTCCGTGCGTA,8.36,8.45,2.17,1.31,5.02,6.37,10.5,6.42,2.57,4.77,5.27,6.66,6.81,3.24,7.15,4.4,2.33,6.65
TGTCTAAGTTCAAAGGTAACGTAAGTATCCACAC,-0.293,1.97,0.709,1.14,1.56,5.3,3.65,4.93,0.919,3.93,2.69,4.48,3.63,4.28,5.62,3.44,0.485,3.83
